Unmarked numbers belong to inactive results.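 The calls were made as follows: active = calcium activation more than 3 SD above the typical response in the agonist read; inactive = the rest.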

The target of the assay is Thyrotropin-releasing hormone receptor (Homo sapiens) (UniProt P34981). Nature of the assay: qHTS for Small Molecule Agonists and Allosteric Enhancers of Human TRH Receptor: Validation Screen for Agonists (AID 493127).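 Also: intracellular calcium rise by fluo-8 fluorescence before TRH EC20 addition; 0% is about no effect.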 To be noted: TRH receptor agonist cell assay; at 2 µM; stronger effect = higher value. In short, it runs like this: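 Compounds are added by online pintool to dye-loaded TRHR cells while fluorescence is recorded every second. A rise in calcium signal during the agonist read marks activation; a later 10 nM TRH addition (EC20) serves the separate enhancer mode.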
Chain of Thyrotropin-releasing hormone receptor (Homo sapiens) (P34981 whole entry, looked up): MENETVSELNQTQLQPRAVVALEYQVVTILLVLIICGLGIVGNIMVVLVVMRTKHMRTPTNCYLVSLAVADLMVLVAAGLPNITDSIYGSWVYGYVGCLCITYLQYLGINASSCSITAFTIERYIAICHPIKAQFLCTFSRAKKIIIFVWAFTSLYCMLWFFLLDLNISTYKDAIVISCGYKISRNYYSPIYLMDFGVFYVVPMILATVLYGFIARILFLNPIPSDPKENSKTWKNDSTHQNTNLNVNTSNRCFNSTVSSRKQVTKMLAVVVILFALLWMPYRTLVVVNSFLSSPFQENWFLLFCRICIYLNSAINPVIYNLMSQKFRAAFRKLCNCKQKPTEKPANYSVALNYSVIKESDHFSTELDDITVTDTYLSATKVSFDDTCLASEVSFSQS
Turning to `CNC(=O)[C@H]1O[C@@H](n2cnc3c(NCc4cccc(I)c4)ncnc32)[C@H](O)[C@H]1O`, the activation is 1.38%.
With `CC(N)=NCCCC(N)C(=O)O` (stereo not drawn), the activation is 0.938%.
Consider `N.N.N.N.N.N.N.N.N.N.N.N.N.N.O.O.[Cl-].[Cl-].[Cl-].[Cl-].[Cl-].[Cl-].[Ru].[Ru].[Ru]`, for which the activation was 1.06%.
For `CN=C(N)NCCCC(N)C(=O)O` (stereo not drawn), the activation was 0.812%.
In the case of `COc1c2c(nc3ccccc13)OC(C(C)(O)CO)C2` (stereo not drawn), the activation was 0.812%.
For the compound `CC(C)C1NC(=O)[C@H](CCCCN)NC(=O)[C@@H](Cc2c[nH]c3ccccc23)NC(=O)[C@H](Cc2ccc(O)cc2)NC(=O)[C@H](C)N(C)C(=O)[C@H](Cc2ccccc2)NC1=O` (stereo partly drawn), the activation was -0.438%.
With `NCCC(=O)NCCc1cnc[nH]1`, the activation was 1%.
The result for `O=C(Cc1ccc(Cl)c(Cl)c1)OCCN1CCCC1` reads 1.06%.
Take `Cc1ccccc1N1CCN(S(=O)(=O)C[C@]23CCC(CC2NC(=O)[C@@H](N)CCS(C)(=O)=O)C3(C)C)CC1` (stereo partly drawn): the activation is 1%.
Consider `NC(=O)C1=CN(C2OC(COP(=O)(O)OP(=O)(O)OC[C@H]3O[C@@H](n4cnc5c(N)ncnc54)[C@H](OP(=O)(O)O)[C@H]3O)C(O)C2O)C=CC1` (stereo partly drawn), for which the activation was -0.125%.
On to `CC(=O)[C@@]1(O)CC[C@H]2C3CCC4=CC(=O)CC[C@]4(C)C3CC[C@@]21C` (stereo partly drawn), for which the activation is 1.5%.
As for `OC[C@H]1O[C@@H](n2cnc3c(NCCc4ccccc4)ncnc32)[C@H](O)[C@H]1O`, the activation is -0.5%.
The result for `CCCCCCCCCCCCCCC/C=C/[C@@H](O)[C@H](NC(=O)CCCCCCCCCCCCC)OC` (tested in a mixture with another compound) reads 1.19%.

The values above are taken from PubChem BioAssay (NCATS).
